Experimental data taken from PubChem BioAssay (NCATS).
Inconclusive results are not listed. The source made the active and inactive calls. Unless noted, calls come from the whole dose curve; as a rule, active = well fitted curve in either direction with a large enough effect (not every such curve was filed as active); inconclusive = small, poorly fitted or top-dose-only effect, or another doubt; inactive = flat fitted curve, though single readings scatter.

Legend:
[1] = biological target: Lysosomal acid glucosylceramidase (Homo sapiens) (UniProt P04062); assay: Glucocerebrosidase-p2 (AID 348; in the data active = potency below about 10 µM; note: potency is the fitted concentration of half-maximal effect); conditions: purified GBA, blue fluorogenic substrate, 40 min
Procedure, shortened: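 Compounds titrated from 0.6 nM upwards against 0.2 nM enzyme in pH 5.9 citric acid/KH2PO4, taurocholate, tween-20; blue fluorogenic substrate 80 uM, 40 min room temperature, stopped and read Ex 365/Em 440 for AC50.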

[2] = AP1 Signaling Pathway (AID 357); conditions: ME-180 AP-1-bla reporter, EGF-induced, beta-lactamase ratio, 5 h; at 7.69 µM (top of the series) unless noted;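 note: ME-180 reporter cells stimulated with EGF at its EC50 level; % is set by controls: 0 for no effect and ±100 for the full control effect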
Procedure, shortened: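 In this screen, ME-180 cells in Opti-MEM with 0.5% dialyzed FBS received EC50 EGF and compound titrations for 5 h. AP-1 reporter beta-lactamase was detected via CCF4 ratio, giving AC50 for positive and negative modulators.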

[3] = biological target: Cytochrome P450 1A2 (Homo sapiens) (UniProt P05177); assay: p450-cyp1a2 (AID 410; calls by dose curve; note: potency is the fitted concentration of half-maximal effect;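 for activity change, negative = inhibition: -100% = full effect of reference inhibitor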); conditions: recombinant CYP1A2, luciferin-ME demethylation, luminescence; series mostly up to 11.4 µM
Procedure, shortened: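 Inhibition was calculated relative to 57 uM furafylline (full inhibition). The reaction used human CYP1A2 at 20nM with Luciferin-ME at its Km, 100uM, driven by an NADPH-regenerating system for 60 min at room temperature.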

[4] = NFAT Signaling Pathway (AID 444); conditions: Jurkat NFAT-bla M1, carbachol, beta-lactamase ratio, 5 h; at 7.69 µM (top of the series) unless noted;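 note: carbachol stimulus at about its EC50 of 1 µM final; % is set by controls: 0 for no effect and ±100 for the full control effect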
Procedure, shortened: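 Jurkat cells with NFAT-driven β-lactamase reporter and co-expressed M1 receptor, stimulated with carbachol (final 1 uM, ~EC50), compound titration, 5 h at 37 °C. CCF4 loaded 1 h at RT; 460/530 nm ratio gave %activity and AC50.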

[5] = Stat Signaling Pathway (AID 446); conditions: ME-180 SIE beta-lactamase reporter, IL-6 stimulated, 5 h; at 7.69 µM (top of the series) unless noted;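 note: ME-180 cervical cancer cells given 40 pM IL-6 alongside compound; SIE-controlled beta-lactamase reporter measured as 460/530 nm FRET emission ratio; % is set by controls: 0 for no effect and ±100 for the full control effect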
Procedure, shortened: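 Reporter line: ME-180 cervical carcinoma, SIE-beta-lactamase. Treatment: compound with 40 pM IL-6, 5 hrs, 37 C, in low-serum OPTI-MEM with 10 mM HEPES pH 7.3. Detection: 460/530 nm fluorescence.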

[6] = biological target: Glucocorticoid receptor (Homo sapiens) (UniProt P04150); assay: GR-GFP Redistribution (AID 450;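 active = compounds whose dose series gives a full or clear partial fitted curve of increased nuclear translocation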; note: potency is the fitted concentration of half-maximal effect); conditions: U2OS GR-GFP nuclear translocation, laser cytometry, 2 h
[7] = biological target: Glucocorticoid receptor (Homo sapiens) (UniProt P04150); assay: GR-EFC Redistribution (AID 451; calls by dose curve; note: potency is the fitted concentration of half-maximal effect); conditions: CHO-K1 GR-EFC translocation, beta-gal luminescence, 2 h
Procedure, shortened: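 CHO-K1 cells expressing nuclear EA and GR-ED fragments of b-gal; compounds titrated up to 46 uM final, 2 h at 37 C. GR nuclear translocation read as complemented b-gal luminescence after 1 h RT detection.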

[8] = biological target: Mitogen-activated protein kinase 10 (Mus musculus) (UniProt Q61831); assay: JNK3 AlphaScreen Assay (AID 530); conditions: JNK3 lysate, c-Jun phosphorylation; series mostly up to 57.1 µM;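 note: kinase came from lysate of stimulated human HepG2 cells; signal reports phosphorylation of biotinylated GST-cJun 1-79 at Ser73 with 10 µM ATP; % is set by controls: 0 for no effect and ±100 for the full control effect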
Procedure, shortened: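 qHTS format: compounds tested as titrations against IL-1beta/TNF-alpha-activated HepG2 lysate JNK3 with biotin-GST-cJun substrate and 10 uM ATP at room temperature. Loss of anti-phospho-cJun AlphaScreen signal indicates inhibition.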

[9] = biological target: 3',5'-cyclic-AMP phosphodiesterase 4B (Homo sapiens) (UniProt Q07343); assay: qHTS Assay for Inhibitors of PDE-IV (AID 607; active = well fitted activation curve with a large enough effect in the main read-out, with a control signal flat, not every such curve was filed as active; note: % of control where 0% means no effect); conditions: HEK293 ACTOne CNG channel cells, membrane potential fluorescence; series mostly up to 22.9 µM
Procedure, shortened: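 Cell-based read-out of cAMP via a modified cyclic nucleotide-gated channel and membrane potential dye (535/590 nm) in HEK293 cells expressing PDE4 endogenously. Compounds tested up to 22.9 uM final; 100 uM RO 20-1724 reference.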

Glucocorticoid receptor (Homo sapiens), sequence (P04150 whole entry, looked up, the tested form may be a part): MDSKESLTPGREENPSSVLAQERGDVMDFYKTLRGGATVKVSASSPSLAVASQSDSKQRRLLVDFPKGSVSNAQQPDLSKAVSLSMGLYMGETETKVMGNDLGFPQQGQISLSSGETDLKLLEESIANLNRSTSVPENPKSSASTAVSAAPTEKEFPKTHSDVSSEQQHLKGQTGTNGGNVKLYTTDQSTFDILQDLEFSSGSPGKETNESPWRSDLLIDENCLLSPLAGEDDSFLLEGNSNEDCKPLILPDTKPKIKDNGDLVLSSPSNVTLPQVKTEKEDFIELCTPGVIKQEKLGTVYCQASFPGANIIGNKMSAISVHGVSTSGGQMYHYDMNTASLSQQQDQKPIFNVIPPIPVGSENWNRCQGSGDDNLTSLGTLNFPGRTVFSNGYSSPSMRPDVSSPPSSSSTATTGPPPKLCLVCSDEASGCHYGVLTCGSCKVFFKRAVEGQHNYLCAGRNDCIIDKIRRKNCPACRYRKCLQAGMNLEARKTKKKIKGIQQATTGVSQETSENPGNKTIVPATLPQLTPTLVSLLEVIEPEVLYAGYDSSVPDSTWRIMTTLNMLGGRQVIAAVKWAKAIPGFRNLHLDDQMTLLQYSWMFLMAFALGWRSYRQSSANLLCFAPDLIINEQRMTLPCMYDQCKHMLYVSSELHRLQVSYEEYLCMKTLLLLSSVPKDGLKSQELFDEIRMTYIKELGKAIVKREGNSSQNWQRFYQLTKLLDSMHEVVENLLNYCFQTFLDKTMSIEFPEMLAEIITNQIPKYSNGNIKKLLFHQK
Cytochrome P450 1A2 (Homo sapiens), sequence (P05177 whole entry, looked up): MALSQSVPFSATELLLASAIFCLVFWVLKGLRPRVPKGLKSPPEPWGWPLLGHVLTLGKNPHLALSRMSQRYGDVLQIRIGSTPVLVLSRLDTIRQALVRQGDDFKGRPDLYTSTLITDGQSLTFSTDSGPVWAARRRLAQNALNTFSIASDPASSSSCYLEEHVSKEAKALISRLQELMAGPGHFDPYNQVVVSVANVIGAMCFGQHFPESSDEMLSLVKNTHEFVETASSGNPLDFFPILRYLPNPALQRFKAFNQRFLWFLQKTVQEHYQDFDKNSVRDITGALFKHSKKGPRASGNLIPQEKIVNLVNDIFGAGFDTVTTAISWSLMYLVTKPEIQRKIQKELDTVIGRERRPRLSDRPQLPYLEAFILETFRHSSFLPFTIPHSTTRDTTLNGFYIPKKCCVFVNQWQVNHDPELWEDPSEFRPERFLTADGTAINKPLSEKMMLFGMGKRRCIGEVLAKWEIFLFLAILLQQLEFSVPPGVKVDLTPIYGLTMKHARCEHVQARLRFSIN
Lysosomal acid glucosylceramidase (Homo sapiens), sequence (P04062 whole entry, looked up): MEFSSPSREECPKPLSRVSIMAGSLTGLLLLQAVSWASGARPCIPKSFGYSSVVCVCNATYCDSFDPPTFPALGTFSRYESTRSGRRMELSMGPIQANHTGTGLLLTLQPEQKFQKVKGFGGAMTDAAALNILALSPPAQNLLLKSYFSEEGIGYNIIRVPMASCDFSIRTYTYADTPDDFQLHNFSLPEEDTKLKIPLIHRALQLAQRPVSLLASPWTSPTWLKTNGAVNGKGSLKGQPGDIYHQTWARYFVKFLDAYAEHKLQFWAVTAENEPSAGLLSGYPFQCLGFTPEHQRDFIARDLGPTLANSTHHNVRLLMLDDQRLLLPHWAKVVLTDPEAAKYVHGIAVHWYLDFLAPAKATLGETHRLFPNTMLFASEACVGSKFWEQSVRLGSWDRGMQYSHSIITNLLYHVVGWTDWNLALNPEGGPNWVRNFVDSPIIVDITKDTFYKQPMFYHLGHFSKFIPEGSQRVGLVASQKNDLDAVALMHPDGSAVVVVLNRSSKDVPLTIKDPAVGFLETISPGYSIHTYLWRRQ
3',5'-cyclic-AMP phosphodiesterase 4B (Homo sapiens), sequence (Q07343 whole entry, looked up): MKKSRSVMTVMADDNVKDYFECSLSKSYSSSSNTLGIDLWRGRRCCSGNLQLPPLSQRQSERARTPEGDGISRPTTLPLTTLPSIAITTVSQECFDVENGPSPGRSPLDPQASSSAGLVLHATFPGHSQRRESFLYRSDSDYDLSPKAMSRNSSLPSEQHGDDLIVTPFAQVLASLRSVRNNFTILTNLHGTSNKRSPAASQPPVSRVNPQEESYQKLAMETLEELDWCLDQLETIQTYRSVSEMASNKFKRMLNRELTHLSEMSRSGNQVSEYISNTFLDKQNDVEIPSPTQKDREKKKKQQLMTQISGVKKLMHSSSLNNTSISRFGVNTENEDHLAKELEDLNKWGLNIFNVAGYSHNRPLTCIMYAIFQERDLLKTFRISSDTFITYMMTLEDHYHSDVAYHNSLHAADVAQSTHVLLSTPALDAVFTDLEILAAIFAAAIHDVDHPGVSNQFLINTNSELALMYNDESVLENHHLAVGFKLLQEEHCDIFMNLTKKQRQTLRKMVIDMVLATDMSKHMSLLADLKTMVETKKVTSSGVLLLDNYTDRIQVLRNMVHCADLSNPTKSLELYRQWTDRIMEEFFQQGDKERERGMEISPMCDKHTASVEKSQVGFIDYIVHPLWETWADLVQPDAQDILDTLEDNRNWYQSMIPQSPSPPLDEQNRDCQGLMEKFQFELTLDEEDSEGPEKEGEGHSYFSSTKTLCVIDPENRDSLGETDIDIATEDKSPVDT

O=C(O)[C@H]1[O][Sb][O][C@@H](C(=O)O)C1O (stereo not given in full)
inactive: Potency [1] > 11.4 µM | activity change, negative = inhibition [2] 1.25% | activity change, negative = inhibition [3] -15% [at 2.29 µM] | activity change, negative = inhibition [4] 8.28% | activity, negative = inhibition [5] 6.32% | Potency [6] > 46 µM | Potency [7] > 9.22 µM | activity change, negative = inhibition [8] -2.33% [at 11.4 µM] | outcome [9]

O=C(O)/C=C\c1ccc[c]([Sb](=[O])([OH])[OH])c1
inactive: Potency [1] > 11.4 µM | activity change, negative = inhibition [2] -8.12% | activity change, negative = inhibition [3] -9.5% [at 2.29 µM] | activity change, negative = inhibition [4] 12.6% | activity, negative = inhibition [5] -20.4% | Potency [6] > 46 µM | Potency [7] > 9.22 µM | activity change, negative = inhibition [8] 3.13% [at 11.4 µM] | outcome [9]

CC(C)CC(=O)C[C@H](O)C(Cl)(Cl)Cl
inactive: Potency [1] > 11.4 µM | activity change, negative = inhibition [2] 3.65% | Potency [3] | activity change, negative = inhibition [4] -9% | activity, negative = inhibition [5] -1.91% | Potency [6] > 46 µM | Potency [7] > 9.22 µM | activity change, negative = inhibition [8] 5.57% [at 11.4 µM] | outcome [9]

O=C(O)C[C@H]1NCc2cc3ccccc3nc21
inactive: Potency [1] > 11.4 µM | activity change, negative = inhibition [2] 2.39% | activity change, negative = inhibition [3] -4.9% [at 2.29 µM] | activity change, negative = inhibition [4] 13.5% | activity, negative = inhibition [5] 5.32% | Potency [6] > 46 µM | Potency [7] > 9.22 µM | activity change, negative = inhibition [8] 1.75% [at 11.4 µM] | outcome [9]

[N-]=[N+]=NCC(=O)c1c[nH]c(=O)[nH]c1=O
inactive: Potency [1] > 11.4 µM | activity change, negative = inhibition [2] 12.2% | activity change, negative = inhibition [3] 0.1% [at 2.29 µM] | activity change, negative = inhibition [4] 5.05% | activity, negative = inhibition [5] 1.86% | Potency [6] > 46 µM | Potency [7] > 9.22 µM | activity change, negative = inhibition [8] 0.476% [at 11.4 µM] | outcome [9]

CC1=NN(c2ccc(S(=O)(=O)O)cc2C)C(=[OH+])[C@H]1N=Nc1cc(S(=O)(=O)O)ccc1C(=O)O.O.[Cr]
inactive: Potency [1] > 11.4 µM | activity change, negative = inhibition [2] -5.8% | Potency [3] | activity change, negative = inhibition [4] 12.1% | activity, negative = inhibition [5] 7.29% | Potency [6] > 46 µM | Potency [7] > 9.22 µM | activity change, negative = inhibition [8] -0.77% [at 11.4 µM] | outcome [9]

O=C(O)CSCC(=O)O
inactive: Potency [1] > 11.4 µM | activity change, negative = inhibition [2] -1.42% | Potency [3] | activity change, negative = inhibition [4] 2.38% | activity, negative = inhibition [5] 7.17% | Potency [6] > 46 µM | Potency [7] > 9.22 µM | activity change, negative = inhibition [8] 8.86% [at 11.4 µM] | outcome [9]

CC1=C2C(=O)[C@@H]3[C@@H](CC=C4C[C@@H](O)CC[C@@]43C)[C@H]2CC[C@@]12O[C@H]1C[C@H](C)CN[C@H]1[C@@H]2C
inactive: Potency [1] > 11.4 µM | activity change, negative = inhibition [2] 1.78% | Potency [3] | activity change, negative = inhibition [4] 3.5% | activity, negative = inhibition [5] 0.17% | Potency [6] > 46 µM | Potency [7] > 9.22 µM | activity change, negative = inhibition [8] 0.541% [at 11.4 µM] | outcome [9]

CS(=N)(=O)CC[C@H](N)P(=O)(O)O (stereo not given in full)
inactive: Potency [1] > 11.4 µM | activity change, negative = inhibition [2] -0.909% | Potency [3] | activity change, negative = inhibition [4] -0.082% | activity, negative = inhibition [5] 2.22% | Potency [6] > 46 µM | Potency [7] > 9.22 µM | activity change, negative = inhibition [8] -2.65% [at 11.4 µM] | outcome [9]

c1ccc(CCN2CCCCCC2)nc1
inactive: Potency [1] > 11.4 µM | activity change, negative = inhibition [2] -1.84% | Potency [3] | activity change, negative = inhibition [4] -10.4% | activity, negative = inhibition [5] 3.27% | Potency [6] > 46 µM | Potency [7] > 9.22 µM | activity change, negative = inhibition [8] 4.35% [at 11.4 µM] | outcome [9]

Cc1ncc([N+](=O)[O-])n1CCN=[N+]=[N-]
inactive: Potency [1] > 11.4 µM | activity change, negative = inhibition [2] 3.02% | Potency [3] | activity change, negative = inhibition [4] 5.75% | activity, negative = inhibition [5] -11.7% | Potency [6] > 46 µM | Potency [7] > 9.22 µM | activity change, negative = inhibition [8] 2.72% [at 11.4 µM] | outcome [9]

O=C(O)CN1C(=O)CN=C(c2ccccn2)c2cc(Cl)ccc21
inactive: Potency [1] > 11.4 µM | activity change, negative = inhibition [2] 0.0967% | activity change, negative = inhibition [4] -1.6% | activity, negative = inhibition [5] 6.14% | Potency [6] > 46 µM | Potency [7] > 9.22 µM | activity change, negative = inhibition [8] 3.65% [at 11.4 µM] | outcome [9]
active: Potency [3] 1.26 µM

CN(C)CCCc1cccnc1
inactive: Potency [1] > 11.4 µM | activity change, negative = inhibition [2] 3.48% | activity change, negative = inhibition [3] -10.2% [at 2.29 µM] | activity change, negative = inhibition [4] 16.7% | activity, negative = inhibition [5] -4.3% | Potency [6] > 46 µM | Potency [7] > 9.22 µM | activity change, negative = inhibition [8] 3.96% [at 11.4 µM] | outcome [9]

O=C(O)C(C(=O)O)P(=S)(S)c1ccccc1 (stereo not given)
inactive: Potency [1] > 11.4 µM | activity change, negative = inhibition [2] 3.83% | Potency [3] | activity change, negative = inhibition [4] 11.1% | activity, negative = inhibition [5] 2.85% | Potency [6] > 46 µM | Potency [7] > 9.22 µM | activity change, negative = inhibition [8] 2.73% [at 11.4 µM] | outcome [9]

N#CCCCC[N+]12CN3CN(CN(C3)C1)C2
inactive: Potency [1] > 11.4 µM | activity change, negative = inhibition [2] 12.8% | activity change, negative = inhibition [3] 15% [at 2.29 µM] | activity change, negative = inhibition [4] 5.06% | activity, negative = inhibition [5] -17.9% | Potency [6] > 46 µM | Potency [7] > 9.22 µM | activity change, negative = inhibition [8] 0.429% [at 11.4 µM] | outcome [9]
